# High-throughput results from PubChem BioAssay.
# D1 antag: human D1 dopamine receptor antagonism; P21728; HEK293 TREx D1 cells, calcium flux, dopamine EC80; active compounds read low; activity change, negative = inhibition, % at 10 µM; 360,000 compounds, 3.2% hits; AID 504652; in the data active = activity change below about -30%
#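 After overnight tetracycline induction at 30 C, force-coupled D1 HEK293 cells took up a no-wash calcium dye at room temperature. Compounds were added and monitored 180 s, and the response to EC80 dopamine was then recorded.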
# D1 potentiator: enhances dopamine response at the human D1 receptor | HEK293 TREx D1 cells, calcium flux, dopamine EC20 potentiation | potentiation, % at 10 µM | 360,000 compounds, 0.036% hits; in the data active = potentiation above about 30%
# D1 ag: activates the human D1 dopamine receptor; P21728; 360,000 compounds, 1% hits; HEK293 T-REx D1 cells, calcium flux, agonist mode; activation, % at 2 µM; in the data active = activation above about 30%
#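 Tetracycline-induced HEK293 TREx D1 cells, force-coupled to calcium signalling, were dye-loaded with a no-wash calcium kit. Compound was pin-added after a 10 s baseline. Fluorescence was read kinetically at 1 cycle/s for 180 s, with calcium rises flagged as agonism.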
# DRD3 antagonist: antagonists of human D3 dopamine receptor. P35462. D3R cells, DiscoveRx beta-arrestin luminescence, antagonist mode; active compounds read low. max response, negative = inhibition, %. 360,000 compounds, 2.5% hits; in the data active = max response below about -50%; inconclusive = no clear call, values can overlap the other calls
# Target sequence (P35462 whole entry, looked up): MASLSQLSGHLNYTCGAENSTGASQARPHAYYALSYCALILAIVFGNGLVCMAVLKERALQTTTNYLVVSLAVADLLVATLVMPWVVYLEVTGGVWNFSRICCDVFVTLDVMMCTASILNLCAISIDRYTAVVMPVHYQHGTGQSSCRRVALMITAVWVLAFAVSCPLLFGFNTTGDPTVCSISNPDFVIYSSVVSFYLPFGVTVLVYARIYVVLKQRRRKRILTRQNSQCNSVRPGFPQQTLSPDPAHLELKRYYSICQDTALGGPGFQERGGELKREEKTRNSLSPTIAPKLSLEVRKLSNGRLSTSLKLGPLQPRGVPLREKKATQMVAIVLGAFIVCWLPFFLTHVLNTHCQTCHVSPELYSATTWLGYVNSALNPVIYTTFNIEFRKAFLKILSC
#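 Cells expressing the human receptor were seeded at 1500 cells/well, incubated overnight at 37 degrees C in 5% CO2, then exposed to library compounds with dopamine controls for 90 minutes at 37 degrees C before luminescent detection.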
# D3 ag: activates the human D3 dopamine receptor | P35462 | D3R DiscoveRx beta-arrestin cells, luminescence, 90 min | max activation, % | 410,000 compounds, 0.58% hits | AID 652048; in the data active = max activation above about 30%
#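 Agonist-mode cell screen: cells plated at 1500/well and incubated overnight at 37 °C, then exposed to library compounds for 90 min at 37 °C. Detection reagent was added for 30–60 min at room temperature, and luminescence was read.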
# Numbers stand for hits; i = inactive; ? = inconclusive; nt = no result shown; ! = not confirmed by another sample. Hits are enriched below; roughly 6.1% of the tested compounds scored in any of these assays.
SMILES,D1 antag,D1 potentiator,D1 ag,DRD3 antagonist,D3 ag
CC(=O)NC(c1ccco1)c1cc(Cl)c2ccc(N3CCCCC3)nc2c1O (stereo unspecified),i,i,i,nt,nt
O=C(CSc1nc2scc(-c3ccccc3)c2c(=O)[nH]1)Nc1ccccc1,i,i,i,i,i
Cc1cccc(N(CC(=O)NCCSc2nc3ccccc3s2)S(=O)(=O)c2ccccc2)c1,i,i,i,nt,nt
CN(C(=O)COC(=O)c1cccc(Cl)c1)C1CCS(=O)(=O)C1 (stereo unspecified),i,i,i,i,i
CCOC(=O)c1ccccc1NC(=O)Cn1c(=O)n(-c2ccc(CC)cc2)c(=O)c2c(C)c(C(=O)N(C)C)sc21,i,i,i,nt,i
Nc1cc([N+](=O)[O-])ccc1Nc1ccc(O)cc1,i,i,i,-54.6,i
COc1ccccc1N1CCN(C2CCCN(C(=O)c3cc(C(C)C)on3)C2)CC1 (stereo unspecified),nt,nt,nt,-62,i
Cc1ccccc1Cn1cc(S(=O)(=O)c2ccc(Cl)cc2)c(=O)c2cc3c(cc21)OCO3,i,i,i,nt,i
O=C(COc1ccc([N+](=O)[O-])cc1Cl)NCC1CCCO1 (stereo unspecified),-39,i,i,i,i
O=C(O)/C=C/C(=O)NNC(=O)c1ccccc1Br,-40.6,i,i,i,i
COc1ccc(CNc2nc(-c3ccccc3)nn2S(=O)(=O)c2ccccc2)cc1,i,i,i,nt,i
CCSc1nc2c([nH]c3ccccc32)c(=O)n1CC,i,i,i,nt,i
O=C(/C=C/c1ccc(Br)cc1)NC(=S)Nc1ccc(S(=O)(=O)Nc2nccs2)cc1,i,i,i,-53,i
Cc1noc(/C=C/Nc2ccc(F)cc2F)c1[N+](=O)[O-],i,i,i,i,i
O=C(CSc1nc2c([nH]c3ccccc32)c(=O)n1-c1ccc(F)cc1)N1CCc2ccccc21,-45,i,i,nt,i
COc1ccc(OC)c(-c2c3cc(O)c(=O)cc-3oc3cc(O)c(O)cc23)c1,i,i,44,i,i
Cc1cc2oc(=O)cc(CN3CCCC3)c2cc1Cl,nt,nt,nt,?,i
CCCCn1cnc2cc(NCc3ccccc3Cl)ccc21,i,i,i,nt,i
CCCC(c1nnnn1Cc1cccs1)N1CCN(C)CC1 (stereo unspecified),i,i,i,i,i
CNC(=S)SCCOc1ccc(C)cc1,-91,i,i,i,i
N#C/C(=C\c1ccc(-c2ccc(Cl)c(C(=O)O)c2)o1)c1nc2ccccc2[nH]1,i,i,i,nt,i
COc1ccc(Br)c2c1-c1nc(NC(=O)c3ccc(F)cc3)sc1C2,i,i,i,nt,i
O=C(CCN1CCN(c2ccccc2)CC1)Nc1ccc2c(c1)OCO2,i,i,i,?,i
CN(C(=O)COC(=O)c1ccc(-c2ccc(O)cc2)cc1)C1CCS(=O)(=O)C1 (stereo unspecified),-46,i,i,i,i
O=C(NCCCNC(=O)c1cccs1)c1cccs1,i,i,i,-64,i
SMILES,D1 antag,D1 potentiator,D1 ag,DRD3 antagonist,D3 ag
OC(COc1ccc2c(c1)CCC2)CN1CCN(c2ccccc2F)CC1 (stereo unspecified),i,i,i,?,31.6
CCN(C(=O)CSc1ncc2c(n1)-c1cc(Cl)ccc1N(Cc1ccccc1)S2(=O)=O)c1cccc(C)c1,i,i,i,nt,i
N[C@@H](CO)c1nnc([C@H](CCC(=O)O)NC(=O)C2CCNCC2)o1,-38,i,i,i,i
O=C1C=CC(=O)N1,i,i,i,-83,i
Cc1nc2c(c(C)nn2-c2ccccc2)c(C)c1CCC(=O)Nc1ccc(F)cc1,i,i,i,nt,44
CC1c2cc3c(cc2CCN1C(=O)c1cccc(F)c1)OCCCO3 (stereo unspecified),i,i,i,i,i
CC(C)(C)OC(=O)C[C@H]1C/C=C\C[C@H](CC(=O)N(CCO)Cc2ccccc2)C(=O)NCCOC1=O,nt,nt,nt,i,i
COCCCn1c(=O)c2sccc2n2c(CCCC(=O)NCc3ccccc3OC)nnc12,i,i,i,i,i
CCCOc1ccc(C2c3c(-c4ccccc4O)n[nH]c3C(=O)N2CCCOCC)cc1OCC (stereo unspecified),i,i,i,nt,i
COc1ccccc1-c1c(C)nn2c(N3CCC(C)CC3)cc(C)nc12,i,i,i,i,i
CN(C)S(=O)(=O)N(CC(=O)Nc1ccccc1)c1ccccc1,i,i,i,-54,i
NCCNCCNCCN,i,i,i,i,36!
CC(=O)Nc1nnc(/C=C/c2cccc([N+](=O)[O-])c2)s1,-54,i,i,i,i
Cc1cc(C)c(Cn2c3ccccc3c3cnn(CC(=O)NCC(C)c4ccccc4)c(=O)c32)c(C)c1 (stereo unspecified),i,i,i,nt,i
O=C(C1CCN(CCCc2ccccc2)CC1)N(CCc1ccccc1)Cc1ccccc1,-45,i,i,?,i
Oc1[nH]c(=S)sc1/C=C1\C(c2ccccc2)=Nc2ccccc21,i,i,38,?,i
CN1/C(=C/C=C/c2n(C)c3cc([N+](=O)[O-])c([N+](=O)[O-])cc3[n+]2C)C(C)(C)c2ccccc21,nt,nt,nt,-57.2,i
O=C(/C=C/c1cccc([N+](=O)[O-])c1)N1CCN(S(=O)(=O)c2cccs2)CC1,i,i,i,i,i
CCOc1ccc(N=Nc2c(=O)[nH]n3c(=O)cc(C)[nH]c23)cc1,i,i,i,i,i
Cc1ccc(-c2nc3sc(CCNC(=O)c4ccc(F)c(F)c4)c(C)n3n2)cc1,nt,i,i,nt,i
CSC1=N/C(=C\c2ccc(Cl)cc2)C(=O)N1N(C)C,i,i,i,i,i
COc1ccc(/C=N/Nc2nc(N3CCCC3)nc(N3CCCC3)n2)c(OC)c1OC,-42,i,i,i,i
CC1(C(=O)NS(=O)(=O)c2ccccc2OC(F)(F)F)CCN1C(=O)c1ccco1 (stereo unspecified),nt,nt,nt,-60,i
CCOc1ccccc1NC(=S)N(Cc1cc2ccc(C)cc2[nH]c1=O)CC1CCCN1CC (stereo unspecified),i,i,i,?,i
CC(=O)Nc1ccc(NC(=O)CSc2cn(CC(=O)N(C(C)C)C(C)C)c3ccccc23)cc1,i,i,i,nt,i
CCCCCCOc1ccc(C2C(=O)N(C3CCCCC3)CC(=O)N2CCC)cc1 (stereo unspecified),i,i,i,nt,i
CC(=O)Oc1cccc2c1C(=O)c1c(OC(C)=O)cc(C(=O)O)cc1C2=O,i,i,i,-122,i
COc1ccc(CCC(=O)NCc2nc3cccnc3n2Cc2ccc(C)cc2)cc1,i,i,i,nt,i
O=S(=O)(Cc1ccccc1)N1CCN(c2ncccn2)CC1,-51,i,i,i,i
CC(NC(=S)NCCc1ccccc1)C(c1cccs1)N1CCN(Cc2ccccc2)CC1 (stereo unspecified),i,i,i,-79,i
